What was measured:
Type in all cases: functional
Plasmodium falciparum [1] = assay: GSK_TCMDC: Inhibition of Plasmodium falciparum 3D7 in whole red blood cells, using parasite LDH activity as an index of growth. Test compounds present at 2uM
Plasmodium falciparum [2] = assay: GSK_TCMDC: Inhibition of Plasmodium falciparum Dd2 in whole red blood cells, using parasite LDH activity as an index of growth. Test compounds present at 2uM
HepG2 = assay: GSK_TCMDC: Percent inhibition of human HepG2 cell line. Test compounds present at 10uM.

SMILES | Inhibition (Plasmodium falciparum [1]) [%] | Inhibition (Plasmodium falciparum [2]) [%] | Inhibition (HepG2) [%]
Oc1ccccc1CNCC(O)c1cccc(C(F)(F)F)c1 (stereo not given) | 100 | 97 | 1
COc1nc(N)ncc1C(=O)NC1CN2CCC1CC2 (stereo not given) | 92 | 0 | 26
CC[C@H]1CN2CC[C@H]1C[C@H]2[C@H](O)c1cc(N2CCC3CCCCC3C2)nc2ccc(OC)cc12 (stereo not given in full) | 100 | 99 | 50
Cl.O=C(/C=C/c1ccc(Cl)c(Cl)c1)NC1C2CCC1CC(CN1CCC(c3c[nH]c4ccccc34)CC1)C2 (stereo not given) | 100 | 100 | 31
Cc1c(C)c2c(c(C)c1O)CC[C@](C)(C(=O)N1CCC(CN3CCC(c4c[nH]c5ccccc45)CC3)CC1)O2 | 100 | 98 | 29
O=[N+]([O-])c1ccc(Oc2c(Cl)cc(S(=O)(=O)NC3CCC(CN4CCC(c5c[nH]c6ccccc56)CC4)CC3)cc2Cl)c(Cl)c1 (stereo not given) | 100 | 64 | 30
O=C(/C=C/c1ccc(Cl)c(Cl)c1)N1CCC(CN2CCC(c3cn(CC(=O)N4CCCCC4)c4ccccc34)CC2)CC1.O=C(O)C(F)(F)F | 100 | 65 | 52
CC(C)CCNC(=O)c1cc(C(=O)c2cc(F)ccc2O)cn(CCC(C)C)c1=O | 100 | 45 | 14
O=C(COc1ccc(Cl)cc1)N1CCC(CN2CCC(c3c[nH]c4ccccc34)CC2)CC1 | 89 | 13 | 48
Cc1cc(C(=O)NC2CCN(CC3(c4ccc(Cl)cc4)CCC3)CC2)on1 | 98 | 95 | 5

Source: ChEMBL document CHEMBL1157539, “Thousands of chemical starting points for antimalarial lead identification” (Nature, 2010)
